Parameters in all cases: species or system human, MV4-11 + K-562 + COLO205 + SK-N-BE2 + OVCAR-8
In experiment [1] the test system is ACVR2B. The settings on record: read-out: apparent Kd, compound concentrations: 100 nM and 1000 nM (sheet 'Samples'), n = 1.
Experiment [2] has as its system AURKA. The settings on record: read-out: apparent Kd; compound concentrations: 100 nM and 1000 nM (sheet 'Samples'), CATDS: 0.17816442953383199; n = 1.
The test system of experiment [3] is AURKB. The settings on record: read-out: apparent Kd; compound concentrations: 100 nM and 1000 nM (sheet 'Samples'), CATDS: 0.16275021162643; n = 1.
Experiment [4] has as its system CDKL5. The settings on record: read-out: apparent Kd; compound concentrations: 100 nM and 1000 nM (sheet 'Samples'), CATDS: 3.9289785265400001E-2; n = 1.
Experiment [5] relates to FGFR1. The settings on record: read-out: apparent Kd; compound concentrations: 100 nM and 1000 nM (sheet 'Samples'), CATDS: 3.3147223570266997E-2; n = 1.
The test system of experiment [6] is FLT3. The settings on record: read-out: apparent Kd, compound concentrations: 100 nM and 1000 nM (sheet 'Samples'), n = 1.
Experiment [7] relates to FLT4. The settings on record: read-out: apparent Kd, compound concentrations: 100 nM and 1000 nM (sheet 'Samples'), n = 1.
For experiment [8], the system named is GSK3A. The settings on record: read-out: apparent Kd; compound concentrations: 100 nM and 1000 nM (sheet 'Samples'), CATDS: 0.17602991696345399; n = 1.
Experiment [9] deals with GSK3B. The settings on record: read-out: apparent Kd; compound concentrations: 100 nM and 1000 nM (sheet 'Samples'), CATDS: 0.14122707507865501; n = 1.
The test system of experiment [10] is MAP3K1. The settings on record: read-out: apparent Kd; compound concentrations: 100 nM and 1000 nM (sheet 'Samples'), CATDS: 3.7364470577418298E-2; n = 1.
For experiment [11], the system named is MAP3K5. The settings on record: read-out: apparent Kd; compound concentrations: 100 nM and 1000 nM (sheet 'Samples'), CATDS: 2.9017198987143701E-2; n = 1.
For experiment [12], the system named is MAPK10. The settings on record: read-out: apparent Kd; compound concentrations: 100 nM and 1000 nM (sheet 'Samples'), CATDS: 3.1635267678624499E-2; n = 1.
For experiment [13], the system named is MAPK9. The settings on record: read-out: apparent Kd; compound concentrations: 100 nM and 1000 nM (sheet 'Samples'), CATDS: 4.3387929743655899E-2; n = 1.
Experiment [14] has as its system NQO2. The settings on record: read-out: apparent Kd, n = 1.
In experiment [15] the test system is NUAK1. The settings on record: read-out: apparent Kd; compound concentrations: 100 nM and 1000 nM (sheet 'Samples'), CATDS: 3.13847647871121E-2; n = 1.
Experiment [16] concerns PLK4. The settings on record: read-out: apparent Kd; compound concentrations: 100 nM and 1000 nM (sheet 'Samples'), CATDS: 5.2678675037883101E-2; n = 1.
Experiment [17] has as its system PRKAA2. The settings on record: read-out: apparent Kd; compound concentrations: 100 nM and 1000 nM (sheet 'Samples'), CATDS: 3.01302788001056E-2; n = 1.
Experiment [18] deals with RET. The settings on record: read-out: apparent Kd, compound concentrations: 100 nM and 1000 nM (sheet 'Samples'), n = 1.
The subject of experiment [19] is SLK. The settings on record: read-out: apparent Kd; compound concentrations: 100 nM and 1000 nM (sheet 'Samples'), CATDS: 2.96585498316322E-2; n = 1.
In experiment [20] the test system is STK10. The settings on record: read-out: apparent Kd; compound concentrations: 100 nM and 1000 nM (sheet 'Samples'), CATDS: 4.4384834768784902E-2; n = 1.
The subject of experiment [21] is STK16. The settings on record: read-out: apparent Kd; compound concentrations: 100 nM and 1000 nM (sheet 'Samples'), CATDS: 3.04344636095151E-2; n = 1.
The test system of experiment [22] is TEC. The settings on record: read-out: apparent Kd; compound concentrations: 100 nM and 1000 nM (sheet 'Samples'), CATDS: 3.6245892865131898E-2; n = 1.
In experiment [23] the test system is TTN. The settings on record: read-out: apparent Kd; compound concentrations: 100 nM and 1000 nM (sheet 'Samples'), CATDS: 3.6738161320686101E-2; n = 1.
Experiment [24] has as its system ACVR1B. The settings on record: read-out: apparent Kd; compound concentrations:100 nM and 1000 nM (sheet 'Samples'); n = 1.
Experiment [25] deals with TGFBR1. The settings on record: read-out: apparent Kd; compound concentrations:100 nM and 1000 nM (sheet 'Samples'); n = 1.
The subject of experiment [26] is TGFBR2. The settings on record: read-out: apparent Kd, n = 1.
Experiment [27] concerns TNIK. The settings on record: read-out: apparent Kd; compound concentrations:100 nM and 1000 nM (sheet 'Samples'); n = 1.
The test system of experiment [28] is ACVR1. The settings on record: read-out: apparent Kd, compound concentrations: 100 nM and 1000 nM (sheet 'Samples'), n = 1.
Experiment [29] has as its system AKT1. The settings on record: read-out: apparent Kd; compound concentrations: 100 nM and 1000 nM (sheet 'Samples'), CATDS: 8.7869055703498899E-2; n = 1.
For experiment [30], the system named is AKT2. The settings on record: read-out: apparent Kd; compound concentrations: 100 nM and 1000 nM (sheet 'Samples'), CATDS: 9.9123908030557498E-2; n = 1.
In experiment [31] the test system is DDR2. The settings on record: read-out: apparent Kd; compound concentrations: 100 nM and 1000 nM (sheet 'Samples'), CATDS: 9.6979339213766697E-2; n = 1.
The subject of experiment [32] is ERBB3. The settings on record: read-out: apparent Kd; compound concentrations: 100 nM and 1000 nM (sheet 'Samples'), CATDS: 0.104926252845552; n = 1.
Experiment [33] deals with MAP2K1. The settings on record: read-out: apparent Kd; compound concentrations: 100 nM and 1000 nM (sheet 'Samples'), CATDS: 9.3485581268639997E-2; n = 1.
Experiment [34] deals with NCL. The settings on record: read-out: apparent Kd; compound concentrations: 100 nM and 1000 nM (sheet 'Samples'), CATDS: 9.6162289206332394E-2; n = 1.
The test system of experiment [35] is NNT. The settings on record: read-out: apparent Kd; compound concentrations: 100 nM and 1000 nM (sheet 'Samples'), CATDS: 0.104881561069948; n = 1.
For experiment [36], the system named is RIOK2. The settings on record: read-out: apparent Kd; compound concentrations: 100 nM and 1000 nM (sheet 'Samples'), CATDS: 9.3979230016613804E-2; n = 1.
Experiment [37] relates to BCR. The settings on record: read-out: apparent Kd; compound concentrations: 100 nM and 1000 nM (sheet 'Samples'), CATDS: 7.0620023573944493E-2; n = 1.
For experiment [38], the system named is FRK. The settings on record: read-out: apparent Kd; compound concentrations: 100 nM and 1000 nM (sheet 'Samples'), CATDS: 7.6735011828902105E-2; n = 1.
The subject of experiment [39] is FYN. The settings on record: read-out: apparent Kd; compound concentrations: 100 nM and 1000 nM (sheet 'Samples'), CATDS: 5.82468241174715E-2; n = 1.
Experiment [40] concerns GAK. The settings on record: read-out: apparent Kd; compound concentrations: 100 nM and 1000 nM (sheet 'Samples'), CATDS: 5.5943535710341101E-2; n = 1.
Experiment [41] relates to IRAK3. The settings on record: read-out: apparent Kd; compound concentrations: 100 nM and 1000 nM (sheet 'Samples'), CATDS: 6.2537206863604394E-2; n = 1.
The test system of experiment [42] is PIP4K2C. The settings on record: read-out: apparent Kd; compound concentrations: 100 nM and 1000 nM (sheet 'Samples'), CATDS: 5.2092814624207201E-2; n = 1.
The test system of experiment [43] is RIPK2. The settings on record: read-out: apparent Kd; compound concentrations: 100 nM and 1000 nM (sheet 'Samples'), CATDS: 0.18233295125810001; n = 1.
Experiment [44] has as its system STK11. The settings on record: read-out: apparent Kd; compound concentrations: 100 nM and 1000 nM (sheet 'Samples'), CATDS: 4.7078768974871503E-2; n = 1.
Setting [45] is: compound concentrations:100 nM and 1000 nM (sheet 'Samples').

Read-outs that look alike come from different tables or passages of the source.

For the molecule `Cc1[nH]nc2c1N=C(c1ccccc1F)c1cc(C(N)=O)ccc1N2` [RO0282586-000], the potency estimated from few doses in experiment [1] (CATDS: 3.5760557024692601E-2) was 1000 nM; in experiment [2] it was 30 nM; in experiment [3] it was 34.5 nM; in [4], 749 nM; in [5], 1300 nM; in experiment [6] (CATDS: 3.2008123306219403E-2), 1480 nM. The potency estimated from few doses in experiment [7] (CATDS: 9.9526112559891702E-2) was 82.8 nM; in experiment [8], 30.5 nM; in experiment [9], 43.6 nM; in experiment [10] it was 873 nM; in [11], 2230 nM; in experiment [12] it was 1550 nM. Also, the potency estimated from few doses in [13] is 564 nM; in [14] (compound concentrations: 100 nM and 1000 nM (sheet 'Samples'), CATDS: 5.8964681911963503E-2), 259 nM; in experiment [15], 1600 nM; in [16], 340 nM; in [17], 1890 nM; in experiment [18] (CATDS: 5.3147422630729399E-2) it was 333 nM. The potency estimated from few doses in [19] is 2020 nM; in [20], 530 nM; in experiment [21], 1810 nM; in [22] it was 960 nM; in experiment [23], 920 nM.

With `COc1ccc(-c2cc(-c3c[nH]nc3-c3ccccn3)ccn2)cc1` [GW679410X], the potency estimated from few doses in experiment [24] was 686 nM; in [14] (setting [45]) it was 168 nM; in experiment [25], 170 nM; in experiment [26] (setting [45]) it was 1290 nM; in experiment [27], 1140 nM.

As to `COc1ccc(C)c(Nc2ccnc(Nc3ccc(-c4cnc[nH]4)cc3)n2)c1.Cl` [GW784041A], the potency estimated from few doses was 1190 nM in [28] (CATDS: 0.125244350144667); 1600 nM in [1] (CATDS: 0.106004759644949); 2370 nM in [29]; 1820 nM in experiment [30]; 1910 nM in experiment [31]; 1630 nM in experiment [32]. In addition, the potency estimated from few doses was 2060 nM in experiment [33], 1940 nM in experiment [34], 1630 nM in experiment [35] and 2040 nM in experiment [36].

Consider `Cc1ccc(Nc2ccnc(Nc3cccc(C(N)=O)c3)n2)cc1O.Cl` [GW575808A], for which the potency estimated from few doses in experiment [28] (CATDS: 7.6276409382360397E-2) was 534 nM; in experiment [1] (CATDS: 0.210677427457096) it was 77 nM; in experiment [37], 645 nM; in experiment [6] (CATDS: 5.3612696826146597E-2), 1450 nM; in [7] (CATDS: 5.6175855360763499E-2) it was 1240 nM; in experiment [38], 526 nM. For the same molecule, the potency estimated from few doses is 1100 nM in [39]; 1250 nM in [40]; 894 nM in experiment [41]; 1610 nM in experiment [42]; 578 nM in experiment [18] (CATDS: 7.3825490143618097E-2); 96.9 nM in [43]. The potency estimated from few doses in experiment [44] is 2430 nM; in experiment [26] (compound concentrations: 100 nM and 1000 nM (sheet 'Samples'), CATDS: 0.25024360667503898) it was 59.4 nM.
